Data as given in PubChem BioAssay AID449762 (Southern Research Specialized Biocontainment Screening …, 2010).
Several values for one entry are separate records, joined by “and”; a condition that tells them apart may be missing. Identical values can stand only once. Screen size: about 330,000 compounds; about 1,900 (0.58%) were called active. Not shown: some 4% with an inconclusive outcome. Only a sample is shown. Results with a measured potency or affinity are listed apart. Unmarked numbers belong to inactive results. Rule as the data show it: inconclusive = inhibition above about 70% without an active follow-up result; inactive = below that.

Experiment: M. tuberculosis growth inhibition, HTS (AID 449762);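 also: bacterial growth assessed after seven days of incubation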
Settings: M. tuberculosis H37Rv growth inhibition, 7H9 media; at 25 µM; hits give high values

Point of comparison: `CCSc1nnc(NC(=O)CCCOc2ccc(C)cc2)s1`, inhibition 1.29%. Against it:
- COc1ccc2c(c1)c(C(C)=O)c(C)n2CCc1ccccc1 — lower, -7.55%
- CC(=O)c1c(C)n(Cc2ccccc2)c2ccc(O)cc12 — lower, -1.54%
- Cn1cc(CNC(=O)c2cc(COc3ccc4c(c3)CCCC4)on2)cn1 — higher, 7.16%
- CN(C)c1oc(/C=C/c2ccccc2)nc1C#N — higher, 2.83%
- Cc1ccc(C(=O)NC(C)C2CCCO2)o1 (stereo not given) — lower, -14.8%
- Cc1ccc(S(=O)(=O)N2CCCCC2C(=O)N2CCN(C)CC2)cc1 (stereo not given) — lower, -3.69%
- CN(C)c1cccc(/C=C(\C#N)c2ccccc2)c1 — higher, 11.4%
- CC(C)(C=O)C1=CC(=O)c2ccccc2C1=O — lower, -5.62%
- COc1ccccc1-n1c(CNC(=O)c2ccco2)nnc1SCC(=O)Nc1cc(C)ccc1C — lower, -9.93%
- CCCCCCNc1nc(-c2ccc(OC)cc2)c(CCC(=O)O)s1 — higher, 31%
- Fc1ccc2[nH]c3c(NCCN4CCOCC4)ncnc3c2c1 — lower, 1.25%
- Cc1ccc2[nH]c3c(NCc4ccccc4)ncnc3c2c1 — higher, 67.8%
- COc1ccc(CNc2ncnc3c2[nH]c2ccccc23)cc1 — higher, 59.2%
- COc1ccc(CCNc2ncnc3c2[nH]c2cc(OC)c(OC)cc23)cc1OC — lower, -4.75%
- C=CCn1c(SCC(=O)c2c(N)n(CCC)c(=O)n(C)c2=O)nc2sc(CC)cc2c1=O — lower, 0.69%
- CSc1ccc(/C=C/C(=O)OCC(=O)c2ccc[nH]2)cc1 — higher, 5.61%
- O=C(O)CC(C(=O)NCc1ccccc1)C1CCCO1 (stereo not given) — lower, -7.82%
- COc1cc(NC(=O)c2ccnnc2)cc(C(=O)Nc2cccc(C(F)(F)F)c2)c1 — higher, 42.8%
- COc1cc(NC(=O)c2cnc(N)o2)cc(C(=O)Nc2cccc(C(F)(F)F)c2)c1 — higher, 2.04%
- Cc1ccc(C)c(N2CCN(S(=O)(=O)c3c(C)[nH]c(C)c3C(=O)N3CCCCC3)CC2)c1 — lower, -4.36%
- Cc1cc(C(=O)COc2ccccc2C(N)=O)c(C)n1CC1CCCO1 (stereo not given) — lower, -7.82%
- Cc1cc(C(=O)COc2ccccc2C(N)=O)c(C)n1C — lower, -2.03%
- O=C(O)/C=C\C(=O)Nc1ccccc1N1CCN(c2ccccc2)CC1 — lower, -0.24%
- O=C(CSc1nnc2c(n1)[nH]c1ccccc12)Nc1ccc2c(c1)OCO2 — lower, 0.35%
- COc1cc(CC(=O)N/N=C/c2ccc([N+](=O)[O-])cc2)c([N+](=O)[O-])cc1OC — higher, 2.69%
- CCC(C)NC(=S)Nc1ccc(F)cc1 (stereo not given) — lower, -4.81%
- CCC(C)NS(=O)(=O)c1ccc(NS(C)(=O)=O)cc1 (stereo not given) — higher, 4.07%
- O=C(Cc1cccs1)NCc1cccc(CNC(=O)Cc2cccs2)c1 — lower, 1.18%
- COc1ccc(C2NCc3ccccc3-n3cccc32)cc1 (stereo not given) — lower, -8.78%
- N#Cc1ccc(C(=O)NCCCSc2ccccc2)cc1 — lower, -3.48%
- CCC(C)N1CC(=O)N2C(c3ccc(OC)cc3OC)c3[nH]c4ccccc4c3C[C@H]2C1=O (stereo not given in full) — higher, 6.67%
- CCOc1ccc(OCCC(=O)OCC(=O)NC2CCCC2)cc1 — higher, 4.34%
- CCCn1c(C(C)Nc2nc(-c3ccc(C)cc3)cs2)nc2cc(Cl)c(N3CCCCC3)cc21 (stereo not given) — higher, 44.2%
- COc1ccc(-c2csc(NC(C)c3nc4cc(Cl)c(Cl)cc4n3CCCO)n2)cc1 (stereo not given) — higher, 35.7%
- Cc1ccc(CN2CCC(c3cc(-c4cccs4)n[nH]3)CC2)cc1 — higher, 42.8%
- CCOC(=O)CN1CCC(c2cc(-c3ccc(Cl)cc3)n[nH]2)CC1 — lower, 0.17%
- COc1ccc(OC)c(-c2cc(C3CCN(C(=O)OC(C)(C)C)CC3)[nH]n2)c1 — lower, -1.26%
- COc1ccc(-c2cc(C3CCN(Cc4ccc([N+](=O)[O-])cc4)CC3)[nH]n2)cc1 — higher, 39.6%
- COc1ccc(-c2cc(C3CCN(CC(O)C(F)(F)F)CC3)[nH]n2)cc1 (stereo not given) — higher, 7.78%
- CC(C)(C)OC(=O)N1CCC(c2cc(-c3cccs3)n[nH]2)CC1 — higher, 10.2%
- CCCCCOc1ccc(CSc2ncn[nH]2)cc1 — higher, 29.4%
- COc1cccc(CN2C(=O)C(C)Oc3ccccc32)c1 (stereo not given) — lower, -3.69%
- O=C(CSc1nncc2ccccc12)N1CCOCC1 — lower, -0.48%
- O=C1COc2ccc(S(=O)(=O)CCC(=O)N3CCN(c4ccccc4)CC3)cc2N1 — lower, -9.62%
- O=C(NCCN1CCOCC1)c1ccc(Cl)nc1Cl — lower, -1.1%
- CN(CCOc1ccccc1)Cc1nc2cc(Cl)ccc2c(=O)[nH]1 — higher, 58.8%
- CC(c1nc2ccccc2c(=O)[nH]1)N(C)c1ccc2ccccc2c1 (stereo not given) — lower, -13.1%
- CCC(Sc1nc(C)cc(=O)[nH]1)C(=O)Nc1ccc(Cl)cn1 (stereo not given) — lower, -1.49%
- COc1ccc(CCN(C(=O)c2cccc(F)c2)C2CC(=O)N(c3ccc(OC)cc3)C2=O)cc1 (stereo not given) — higher, 2.05%
- CCN(CC(=O)Nc1c(F)cccc1F)C(=O)CCCc1nc2ccccc2c(=O)[nH]1 — higher, 5.24%
- Cc1cccc(CCNC(=O)CC2C(=O)NCCN2CC2CCCCC2)n1 (stereo not given) — lower, 0.82%
- CCOC(=O)c1c(NC(=O)CSc2ncccn2)sc2c1CC(C)(C)NC2(C)C — higher, 8.68%
- CCOC(=O)c1c(NC(=O)CSc2nc3ccccc3[nH]2)sc2c1CC(C)(C)NC2(C)C — higher, 35.9%
- O=C(O)CC(Cc1ccc(Cl)cc1)C(=O)NCc1ccccc1 (stereo not given) — lower, -1.83%
- O=C(O)c1cnn(-c2nc(-c3cccc(F)c3)cs2)c1C(F)(F)F — lower, -9.37%
- CCCNC(=O)c1ccccc1NC(=O)Nc1ccccc1C — lower, -3.01%
- COc1ccc2cc1Oc1ccc(cc1)CC1c3c(cc(OC)c4c3Oc3cc5c(cc3O4)CCNC5C2)CCN1C (stereo not given) — higher, 2.26%
- COc1ccc2cc1Oc1ccc(cc1)C[C@H]1c3cc(c(OC)cc3CCN1C)Oc1c(OC)c(OC)cc3c1[C@H](C2)N(C)CC3 — lower, -2.74%

In the case of `CC1=CC(=O)c2ccccc2C1=O`, the inhibition was -6.06% and 0.39%.
